Screening data deposited in PubChem by National Center for Advancing Translational Sciences (NCATS).
TDP-43 yeast inh: TDP-43 toxicity inhibition in yeast | Potency, µM (doses to about 46.1 µM), for the others: at the top dose growth rescue (activation), hits mostly activators | 1.8% of 410,000 active | TDP-43 expressing yeast growth rescue, BacTiter-Glo, 24 h; further: potency means the concentration at half of the fitted maximal effect; % of control where 0% means no effect; nearly all actives have a fitted effect of over 50% in size
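Yeast expressing TDP-43 (pregrown in raffinose, seeded at OD600=0.02 in galactose medium) exposed to compounds 24 hr at 30 deg C. Growth read by BacTiter-Glo luminescence; rescue of toxicity appears as increased signal.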
LDHA block: LDHA (human) enzyme inhibition; activity change, % (values are at about 110 or 230 µM); purified LDHA, NADH/diaphorase-resazurin fluorescence; stronger effect = lower value; 0.15% of 480,000 active; in the data active means activity change below about -30%; inconclusive means mostly about -25% to -30%;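 further: plate controls were DMSO wells for no effect and wells without enzyme for full effect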
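Human LDH5 at 2 nM final in Tris HCl pH 7.4 with 0.06 mM NADH and 0.2 mM pyruvate, reacted 5 minutes at room temperature. Remaining NADH coupled via diaphorase/resazurin; resorufin fluorescence read at 0 and 20 minutes, normalized to enzyme-free and DMSO wells.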
FUS yeast rescue: FUS proteinopathy suppression in yeast; S. cerevisiae FUS-expressing, growth rescue, OD600, 24 h; Potency, µM (top dose mostly 76.6 µM), most hits filed as activators; 0.24% of 390,000 active;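 further: potency means the concentration at half of the fitted maximal effect; plate controls were DMSO vehicle for no effect and reference control for full effect; nearly all actives have a fitted effect of over 55% in size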
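Galactose (2%) drives FUS expression in yeast precultured in raffinose; seeding density OD 0.005. Test compounds incubated 24hr at 30C and 99% humidity before absorbance at 600 nm was measured.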
aSyn yeast inh: alpha-synuclein toxicity inhibition in yeast | Yeast expressing alpha-synuclein, growth rescue, BacTiter-Glo, 24 h | Potency, µM (top dose mostly 46.1 µM), for inactives: at the highest dose growth rescue (activation), most hits filed as activators | 0.14% of 370,000 active; further: potency means the concentration at half of the fitted maximal effect; % of control where 0% means no effect; nearly all actives have a fitted effect of over 65% in size
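Galactose-induced alpha-syn yeast (OD600=0.02, raffinose-pregrown) + pinned cpd, 24 hr, 30 deg C; growth by BacTiter-Glo luminescence. Growth restoration scores as activation.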
IDH1 R132H inh: blocks human mutant IDH1 R132H enzyme; O75874; IDH1-R132H enzyme, NADPH consumption, diaphorase/resazurin fluorescence; Potency, µM (top dose mostly 76.6 µM), without a hit: at the highest dose activity change, negative = inhibition, most hits filed as inhibitors; 0.093% of 390,000 active; further: potency means the concentration at half of the fitted maximal effect; on the % scale 0 is the no-effect control and ±100 the full control effect; nearly all actives have a fitted effect of over 65% in size
Target sequence (O75874 whole entry R132H, stated change not applied): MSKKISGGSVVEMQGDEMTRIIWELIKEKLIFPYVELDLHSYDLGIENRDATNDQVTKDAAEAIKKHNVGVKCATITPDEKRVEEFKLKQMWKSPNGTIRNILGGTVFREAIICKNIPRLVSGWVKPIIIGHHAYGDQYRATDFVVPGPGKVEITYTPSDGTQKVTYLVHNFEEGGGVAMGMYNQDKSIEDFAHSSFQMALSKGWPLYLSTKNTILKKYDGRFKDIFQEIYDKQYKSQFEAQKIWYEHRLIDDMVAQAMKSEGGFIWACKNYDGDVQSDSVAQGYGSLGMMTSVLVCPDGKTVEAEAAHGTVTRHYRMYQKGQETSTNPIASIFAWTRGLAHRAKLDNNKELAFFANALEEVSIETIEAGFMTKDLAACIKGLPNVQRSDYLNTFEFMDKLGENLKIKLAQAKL
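IDH1-R132H (0.5 ug/mL) preincubated 30 min with compound, then NADPH (0.016 mM) and alpha-KG (2 mM) added; 80 min at RT, pH 7.5. Remaining NADPH coupled via diaphorase/resazurin to fluorescence (540/590 nm); concentration-response curves normalized to no-enzyme control.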
Abeta rescue: compounds reversing amyloid beta toxicity in yeast. yeast expressing A-beta42, growth rescue, OD600, 48 h; response scale: 0% DMSO, 100% iron-clioquinol control. 0.063% of 410,000 active. Potency, µM (doses to about 46.1 µM), hits mostly activators; further: potency means the concentration at half of the fitted maximal effect; nearly all actives have a fitted effect of over 55% in size
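Yeast A-beta toxicity model in growth medium with pinned compounds, 48 h at 30 C; growth read as absorbance at 600 nm. Normalized to FeCl3/clioquinol equimolar mix (positive) and DMSO (negative).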
* = called active by the depositor; i = inactive; ? = inconclusive; · = not tested or not shown; [ ] = remark or other dose. Shown are actives, neighbours in structure and some others; about 2% of the full set was active somewhere. Unless noted, the call rests on the fitted dose curve; in most records, active means well fitted curve in the direction sought with a large enough effect; inconclusive means small, poorly fitted or top-dose-only effect, or another doubt; inactive means no such curve, though single readings can be large; an effect the other way counts as inactive or inconclusive.

SMILES	TDP-43 yeast inh	LDHA block	FUS yeast rescue	aSyn yeast inh	IDH1 R132H inh	Abeta rescue
Cc1nccn1CC(=O)N/N=C/c1cc(Br)cs1	-0.4%	-12.4	i	-3.4%	0.3%	i
COc1ccc(CSCC(=O)Nc2ccc(S(=O)(=O)N3CCCCCC3)cc2)cc1	17.8µM*	-5.5	·	4.2%	2.2%	i
CC(C)=CCc1c2c(c3occ(-c4ccc(O)cc4)c(=O)c3c1O)C=CC(C)(C)O2	?	3.2	i	-4.5%	-3.9%	i
COc1ccc([C@H]2CC(=O)C=C(c3ccccc3)C2)cc1OC	?	0.6	i	0.6%	0.5%	i
O=C(OCc1csc(Nc2ccccc2)n1)c1ccc(Cl)cc1	10µM*	-12.4	i	-17.2%	4.6%	?
CC(=O)c1cccc(-c2ccnc3c2CC(C(=O)Nc2cccc(OC(F)(F)F)c2)O3)c1 (configuration not stated)	35.5µM*	-3.5	i	24.2%	·	?
COc1ccc(OC)c(CCNC(=O)c2c(C)oc3ncn(CC(C)C)c(=O)c23)c1	25.1µM*	4.5	?	·	1.1%	i
Cc1ccc(Cl)cc1N1CCN(c2ncnc3c2nc2n3CCCCC2)CC1	25.1µM*	0.0	i	·	6.1%	i
COC(=O)[C@@]1(Cc2ccc(F)cc2)[C@H]2c3cc(C(=O)N(C)C)n(CCc4c[nH]c5ccc(O)cc45)c3C[C@H]2CN1C(=O)c1ccccc1	28.0%	3.8	15.8µM*	-1.0%	·	i
CCC(=O)N1CCc2cc(CNS(=O)(=O)c3ccc(Cl)s3)ccc21	12.6µM*	-5.3	i	·	7.5%	i
COCc1c(C(=O)NCC2COc3ccccc3O2)oc2ccccc12 (configuration not stated)	31.6µM*	-1.3	i	0.8%	-1.0%	i
COc1ccc(-c2n[nH]c(C)c2-c2cnn(-c3ccccc3)c2)c(O)c1	22.4µM*	-6.1	?	12.8%	-3.9%	i
Oc1ccccc1C=NNC(=S)Nc1ccc(F)cc1	?	4.6	i	22.4µM*	-3.5%	i
NC(=S)N/N=C/c1ccc(-c2cccc([N+](=O)[O-])c2)o1	9.5%	-3.0	·	1.3%	1.8%	i
O=C(N/N=C/c1ccc(OCc2ccccc2)cc1)c1cc[n+](Cc2ccccc2)cc1	20µM*	2.4	i	2.2%	2.7%	i
CCOCCn1c(COc2ccc(C)cc2)nc2ccccc21	-6.3%	1.0	·	-0.4%	5.4%	i
COc1ccc(NS(=O)(=O)c2ccc3[nH]c4c(c3c2)CCCCCC4)cc1	13.3%	-0.6	i	·	8.0%	i
C=C1CCC[C@]2(C)C[C@H]3OC(=O)C(CN4CCCCC4CO)[C@H]3CC12 (some centres not stated)	12.6µM*	-2.9	i	-14.6%	4.3%	i
Cc1ccc(-c2nc(C#N)c(N3CCN(C(=O)c4ccco4)CC3)o2)cc1	·	1.2	·	·	·	·
CC(C)(C)NC(=O)C(c1cccc2ccccc12)n1c(=O)c(-c2ccco2)nc2ccccc21 (configuration not stated)	17.4%	3.0	?	?	·	i
CCN(c1ccccc1)c1nc2ccsc2c(=O)s1	?	-12.0	i	-15.2%	-2.5%	i
Cc1ccc(S(=O)(=O)NC(=O)C2(C)CCN2C(=O)Cc2ccc(-c3ccccc3)cc2)cc1 (configuration not stated)	30.0%	-11.8	28.2µM*	-16.9%	·	i
CC(C)(C)C(=O)NC(=S)NNC(=O)C(c1ccccc1)c1ccccc1	?	-3.0	i	17.8µM*	-4.7%	?
O=C(NC(=S)Nc1cccc(C(F)(F)F)c1)c1ccc2nonc2c1	11.2µM*	-7.3	i	-19.5%	10.5%	i
CC1CCN(C(=S)c2ccc(N(C)C)cc2)CC1	-13.3%[1.82 µM]	-0.5	i	-6.9%	-7.7%	12.6µM*
SMILES	TDP-43 yeast inh	LDHA block	FUS yeast rescue	aSyn yeast inh	IDH1 R132H inh	Abeta rescue
Cc1c2ccncc2cc2c1[nH]c1ccccc12	-1.2%	-5.6	i	10µM*	15.9%	i
CCc1cc(C(=O)Cc2csc(-c3ccccc3)n2)c(O)cc1O	·	6.2	·	·	·	·
O=C(CC(=O)c1ccncc1)c1ccccc1	?	8.0	·	20µM*	-1.4%	i
C=Cc1ccc(Cn2nc(-c3ccccc3)ccc2=O)cc1	11.2µM*	-1.7	?	?	-3.4%	i
Cc1ccccc1NC1=CC(=O)CC(C)(C)C1	-14.7%	-17.0	i	-1.5%	-0.6%	i
CCCCCN(C(=O)CCC(=O)OCC(=O)c1ccc(F)c(F)c1)c1c(N)n(CCCC)c(=O)[nH]c1=O	11.2%	-3.5	28.2µM*	0.7%	2.3%	i
OC(c1cccc(Cl)c1)c1nc(-c2ccoc2)cs1 (configuration not stated)	11.5%	-1.6	i	20.9%	·	i
O=[N+]([O-])c1ccccc1NCCNS(=O)(=O)c1ccc(Cl)cc1	11.2µM*	-5.9	·	15.1%	5.2%	i
O=C(O)CC(c1ccncc1)c1c[nH]c2ccccc12 (configuration not stated)	·	37.2	·	·	·	·
N/C(=N\OC(=O)c1cccc([N+](=O)[O-])c1)c1ccccn1	13.6%	-3.9	i	0.7%	3.1%	i
CC1(C)NC(=O)N(CCCOc2ccc(Br)cc2Cl)C1=O	5.1%	4.1	?	-3.6%	11.0%	i
O=C(/C=C/c1ccccc1Cl)Nc1ccc2c(c1)C(=O)NC2=O	3.1%	-46.3*	i	0.1%	-4.9%	i
COc1ccc(C(=O)/C=C/C(=O)N(Cc2ccc(F)cc2)C(C(=O)NC2CCCCC2)c2ccncc2)c(O)c1 (configuration not stated)	20µM*	4.3	·	25.1µM*	2.6%	i
CN(CC(=O)Nc1cccc(F)c1)C(=O)CCc1ncc(-c2ccc(Cl)cc2Cl)o1	·	7.4	·	·	·	·
CC1(C)C2CCC1(C)C(OC(=O)C[N+]1(C)CCOCC1)C2 (configuration not stated)	·	2.0	·	·	·	·
COc1ccccc1C(=O)NCCc1csc(-c2ccc(C(F)(F)F)cc2)n1	25.1µM*	6.5	?	·	16.5%	i
O=CNc1ccc2c(c1)Cc1cc([N+](=O)[O-])ccc1-2	22.4µM*	-6.5	i	15.5%	6.1%	i
